Records with an inconclusive call do not appear. Entries that show only a call come without a potency. Calls of active or inactive are those of the source. Calls follow the shape of the dose curve; as a rule, active = well fitted curve in the direction sought with a large enough effect; inconclusive = small, poorly fitted or top-dose-only effect, or another doubt; inactive = no such curve, though single readings can be large; an effect the other way counts as inactive or inconclusive.
Legend:
[1] = molecular target: Cytochrome P450 3A4 (Homo sapiens) (UniProt P08684); assay: qHTS Assay for Inhibitors and Substrates of Cytochrome P450 3A4 (AID 884); also: series mostly up to about 57 µM; nearly all actives have a fitted effect of over 50% in size
Procedure, shortened: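 Luminescent readout of luciferin produced by CYP3A4 (20 nM) dealkylation of Luciferin-PPXE, 25 uM (its KM). NADPH-driven reaction ran 60 min at RT after 10 min compound preincubation; data scaled to 57 uM ketoconazole as 100% inhibition.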

[2] = Confirmation and Secondary Assay for Modulators of Hemoglobin Beta Chain Splicing at IVS2 654 locus (AID 910);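 also: HeLa cells stably carrying EGFP split by mutant beta-globin IVS2-654 intron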
Procedure, shortened: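 HeLa cells stably expressing EGFP interrupted by β-globin IVS2-654 intron, seeded overnight in Opti-MEM/2% FCS, then treated 2 days at 37 °C. Restored splicing read as total peak GFP intensity per well by laser scanning cytometry (488 nm excitation, 500–520 nm emission); 500 nM antisense PNA as control.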

[3] = molecular target: Cytochrome P450 3A4 (Homo sapiens) (UniProt P08684); assay: qHTS Assay for Activators of Cytochrome P450 3A4 (AID 885); also: nearly all actives have a fitted effect of over 65% in size
Procedure, shortened: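 Activators are scored by enhanced luminescence from CYP3A4 conversion of luciferin-PPXE (25uM, equal to KM) to luciferin, after 60 min at RT with an NADPH-regenerating system.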

[4] = molecular target: Cytochrome P450 2D6 (Homo sapiens) (UniProt P10635); assay: qHTS Assay for Inhibitors and Substrates of Cytochrome P450 2D6 (AID 891); conditions: recombinant CYP2D6, luciferin-ME EGE luminescence; also: potency is read from the fitted curve at half-maximal effect; nearly all actives have a fitted effect of over 60% in size
Procedure, shortened: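 Luminescent read-out of luciferin formed by 5 nM human CYP2D6 demethylating 30 uM Luciferin-ME EGE (Km level) over 60 min at room temperature after NADPH regeneration addition. Data normalized to full inhibition by 1.43 uM quinidine.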

Sequence of Cytochrome P450 3A4 (Homo sapiens) (P08684 whole entry, looked up): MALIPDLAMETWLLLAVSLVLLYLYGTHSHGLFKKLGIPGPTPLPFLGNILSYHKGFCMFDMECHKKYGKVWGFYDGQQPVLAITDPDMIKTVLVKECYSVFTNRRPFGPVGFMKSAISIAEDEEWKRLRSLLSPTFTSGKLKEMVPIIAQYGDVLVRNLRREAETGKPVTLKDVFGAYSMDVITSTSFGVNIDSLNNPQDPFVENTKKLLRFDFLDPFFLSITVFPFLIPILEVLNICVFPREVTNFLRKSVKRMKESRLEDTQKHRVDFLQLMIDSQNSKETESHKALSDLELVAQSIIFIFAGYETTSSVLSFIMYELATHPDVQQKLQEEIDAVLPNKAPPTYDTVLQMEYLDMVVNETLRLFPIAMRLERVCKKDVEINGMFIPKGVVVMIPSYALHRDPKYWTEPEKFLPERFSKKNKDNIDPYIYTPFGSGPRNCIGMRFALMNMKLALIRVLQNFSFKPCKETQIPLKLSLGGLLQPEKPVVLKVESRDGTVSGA
Sequence of Cytochrome P450 2D6 (Homo sapiens) (P10635 whole entry, looked up): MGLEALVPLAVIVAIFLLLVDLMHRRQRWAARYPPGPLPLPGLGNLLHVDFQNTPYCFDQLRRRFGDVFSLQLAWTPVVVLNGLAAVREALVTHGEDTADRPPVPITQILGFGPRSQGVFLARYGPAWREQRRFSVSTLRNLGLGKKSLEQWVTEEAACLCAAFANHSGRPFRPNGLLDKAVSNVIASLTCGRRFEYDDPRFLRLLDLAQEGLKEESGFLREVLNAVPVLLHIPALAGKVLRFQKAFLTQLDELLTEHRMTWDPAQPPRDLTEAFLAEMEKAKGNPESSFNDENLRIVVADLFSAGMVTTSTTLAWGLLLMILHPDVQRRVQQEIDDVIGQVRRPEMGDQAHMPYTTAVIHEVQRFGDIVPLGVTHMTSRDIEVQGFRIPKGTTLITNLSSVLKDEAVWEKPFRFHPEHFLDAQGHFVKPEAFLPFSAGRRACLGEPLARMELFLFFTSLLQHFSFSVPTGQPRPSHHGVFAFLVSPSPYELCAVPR

**Q.** Which results are given for `C[N+]12CCC(CC1)C(OC(=O)C(O)(c1ccccc1)c1ccccc1)C2` (stereo not drawn)?
**A.** Potency [1]: inactive; outcome [2]: inactive

**Q.** Which outcome [3] does the source give for `O=C1C(CCS(=O)c2ccccc2)C(=O)N(c2ccccc2)N1c1ccccc1` (stereo not drawn) here?
**A.** Its outcome is “inactive”.

**Q.** And the outcome [2]?
**A.** Its outcome is “inactive”.

**Q.** Which results are given for `CCCCC(CC)CN1CN(CC(CC)CCCC)CC(C)(N)C1` (stereo not drawn)?
**A.** Potency [1]: inactive; outcome [2]: inactive

**Q.** Which Potency [1] does the source give for `Cc1cc(C)cc(OCC2CNC(=O)O2)c1` (stereo not drawn) here?
**A.** The Potency was “inactive”.

**Q.** And the outcome [2]?
**A.** Its outcome is “inactive”.

**Q.** Which results are given for `Cc1cc(-c2ccccc2)nnc1NCCN1CCOCC1`?
**A.** outcome [3]: inactive; outcome [2]: inactive

**Q.** Which Potency [1] does the source give for `CN(C)CCOC(=O)C(c1ccccc1)C1(O)CCCC1` (stereo not drawn) here?
**A.** The Potency was “inactive”.

**Q.** What about the outcome [2] of the same molecule?
**A.** The outcome was “inactive”.

**Q.** Which Potency [1] does the source give for `CCC(Cc1c(I)cc(I)c(N)c1I)C(=O)O` (stereo not drawn) here?
**A.** Its Potency is “inactive”.

**Q.** And the outcome [2]?
**A.** Its outcome is “inactive”.

**Q.** Which outcome [2] does the source give for `CC(=O)Nc1ccc(S(=O)(=O)Nc2ccc([N+](=O)[O-])cc2)cc1` here?
**A.** The outcome was “inactive”.

**Q.** With `CCCCCCCCNC(C)C(O)c1ccc(SC(C)C)cc1` (stereo not drawn) as the molecule, how does the outcome [2] read?
**A.** Its outcome is “inactive”.

**Q.** With `O=C(O)CCNC(=O)c1ccccc1` as the molecule, how does the Potency [1] read?
**A.** The Potency was “inactive”.

**Q.** What about the outcome [2] of the same molecule?
**A.** Its outcome is “inactive”.

**Q.** With `CCN(CC)CCNC(=O)c1cc(Br)c(N)cc1OC` as the molecule, how does the outcome [2] read?
**A.** Its outcome is “inactive”.

**Q.** With `CN(C)C(=O)Nc1ccc(Cl)c(Cl)c1` as the molecule, how does the Potency [1] read?
**A.** Its Potency is “inactive”.

**Q.** What about the outcome [2] of the same molecule?
**A.** The outcome was “inactive”.

**Q.** Which outcome [2] does the source give for `CCN(CC)CCNC(=O)COc1ccc(OC)cc1` here?
**A.** Its outcome is “inactive”.

**Q.** Which Potency [4] does the source give for `CCCCc1cc2ccccc2c(OCCN(C)C)n1` here?
**A.** Its Potency is 2 µM (active).

**Q.** Which results are given for `CC(=O)NCCCCCC(=O)O`?
**A.** Potency [1]: inactive; outcome [2]: inactive

**Q.** For `COC(=O)C(c1ccccc1Cl)N1CCc2sccc2C1` (stereo not drawn), which outcome [2] is on record?
**A.** The outcome was “inactive”.

**Q.** With `COc1cc(NS(=O)(=O)c2ccc(N)cc2)ncn1` as the molecule, how does the outcome [2] read?
**A.** The outcome was “inactive”.

**Q.** With `CCCc1ncc(C[n+]2ccccc2C)c(N)n1` as the molecule, how does the Potency [1] read?
**A.** Its Potency is “inactive”.

**Q.** And the outcome [2]?
**A.** The outcome was “inactive”.

**Q.** With `c1ccc(CC2=NCCN2)cc1` as the molecule, how does the outcome [2] read?
**A.** Its outcome is “inactive”.

**Q.** Which outcome [2] does the source give for `OCCOCCN1CCN(C2=Nc3ccccc3Sc3ccccc32)CC1` here?
**A.** The outcome was “inactive”.

**Q.** Which outcome [3] does the source give for `Cc1c(-c2ccccc2)oc2c(C(=O)OCCN3CCCCC3)cccc2c1=O` here?
**A.** Its outcome is “inactive”.

**Q.** And the Potency [4]?
**A.** The Potency was 7.94 µM (active).
